Reference: PubChem BioAssay AID720511 (Broad Institute, 2013)
Among all 350,000 compounds or so, about 1,300 (0.37%) were called active. The full list was thinned out, with actives kept by preference. A number with no mark means an inactive call.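 How the source made its calls: active means mean added fluorescence quench of at least 8% versus neutral control, with both replicates also reaching 8%; inconclusive means only one of the mean or replicate conditions met; inactive means mean below 8% and not both replicates reaching 8%.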

experiment: F508del CFTR correction, initial screen, CFBE line, single point (AID 720511); conditions: CFBE cells, YFP halide quenching, at 7.58 µM, active compounds read high, % fluorescence drop versus neutral controls, stimulated with forskolin plus potentiator P3;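 further: cells transiently co-express mutant CFTR-F508del with the halide-sensitive YFP; corrector assay measuring rescue of mutant channel to the surface after 24 h compound exposure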

Row | SMILES | activity (quench increase)
1 | O=C(c1ccccn1)N1CC[C@@H]2[C@H]1c1cc(-c3ccccc3)ccc1N[C@@H]2CO | -1.72%
2 | N#C[C@@H]1[C@@H](c2ccccc2)[C@H](CO)N1C(=O)c1cc(Cl)cc(Cl)c1 | -2.95%
3 | C/C=C/c1cnc2c(c1)C(=O)N([C@@H](C)CO)C[C@@H](C)[C@@H](CN(C)S(=O)(=O)c1ccccc1F)O2 | -0.914%
4 | CN1C(=O)c2cc(NC(=O)c3ccccc3)ccc2OC[C@@H]2O[C@H](CC(=O)NCC3CC3)CC[C@@H]21 | -1.16%
5 | C[C@H](CO)N1C[C@H](C)[C@@H](CN(C)C(=O)NC2CCCCC2)Oc2c(NC(=O)Nc3ccc(F)cc3)cccc2C1=O | 3.54%
6 | O=C1c2ccccc2C(=O)N1CCC#Cc1ccc2cc(C3(O)CCCCC3)oc(=O)c2c1 | 4.94%
7 | CCCNC(=O)N1CC2(CN(C(=O)c3cnccn3)C2)c2c([nH]c3cc(OC)ccc23)[C@@H]1CO | -0.147%
8 | Cc1ccc(S(=O)(=O)N(C)C[C@H]2OCCCC[C@@H](C)Oc3ccc(NC(=O)NC4CCCCC4)cc3C(=O)N([C@H](C)CO)C[C@@H]2C)cc1 | 0.861%
9 | CN1C(=O)c2cccc3c(N)ccc(c23)C1=O | 23.7% (active)
10 | C[C@@H]1CCCCO[C@@H](CN(C)S(=O)(=O)c2ccccc2)[C@H](C)CN([C@H](C)CO)C(=O)c2cc(NC(=O)Nc3ccc4c(c3)OCO4)ccc2O1 | 0.334%
11 | CO[C@@H](CN(C)S(=O)(=O)c1ccccc1)[C@H](C)CN(Cc1ccccc1Cl)[C@H](C)CO | -3.7%
12 | COCC(=O)N1CC[C@H]2[C@H](CO)Nc3ccc(-c4ccc(C(=O)N(C)C)cc4)cc3[C@H]21 | -0.359%
13 | C[C@@H]1CN([C@@H](C)CO)S(=O)(=O)c2ccc(C#Cc3ccc(F)cc3)cc2O[C@H]1CN(C)C(=O)c1ccccn1 | 9.03% (active)
14 | CC(C)(C)C(=O)OCc1nc(-c2ccc(O)c(O)c2)cs1 | 8.8% (active)
15 | NS(=O)(=O)c1ccc(NC(=S)Nc2ccc(Br)c(Cl)c2)cc1 | 1.17%
16 | COc1ccc(N2CCN(S(=O)(=O)c3ccc4c(c3)NC(=O)C(C)C(=O)N4)CC2)cc1 (stereo not given) | 0.269%
17 | S=c1[nH]nc(-c2ccc(Cl)cc2)n1CC1CCCO1 (stereo not given) | -0.339%
18 | CCC(=O)Nc1ccc2c(c1)C(=O)N(C)[C@@H]1CC[C@@H](CC(=O)NCc3ccccc3Cl)O[C@H]1CO2 | -0.213%
19 | COc1cccc(-c2cnc3c(NC(C)=O)cc(-c4cc(F)ccc4OC)cn23)c1 | 9.31% (active)
20 | COc1ccccc1-c1cc(NC(C)=O)c2ncc(-c3ccc(F)cc3)n2c1 | 3.05%
